From PubChem
The list is not random: actives were taken first. Their share in the collection is about 3.1%.
Statin myotox sup: suppression of simvastatin myotoxicity; rescue of ATP level, % at 7.49 µM; 330,000 tested, 0.78% active; C2C12 myotubes + simvastatin, ATP luminescence, 48 h; scaled: DMSO 0, geranylgeraniol control 100;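 active = mean ATP rescue above about 67%, or every replicate alone reaching that limit, limit read from the data, passing the limit was not always enough; inconclusive = no clear call, values can overlap the other calls; inactive = mean under the limit and some replicate under it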;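 also: myotubes were challenged with 10 µM simvastatin during compound exposure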
INS-1E GSIS act: GLuc luminescence reporter in INS-1E cells, primary screen for activators of glucose-dependent secretion of insulin. INS-1E GLuc reporter insulin secretion, 2-3 h. activation, % at 16.6 µM. 370,000 tested, 0.61% active. AID 743287;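 active = lowest replicate activation of at least 40%, so every replicate reaches that level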;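 also: 0% = median of neutral control wells and 100% = median of IBMX positive control wells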
miR122 inh: blocks miR-122 activity in Huh7 sensor cells. Huh7 miR-122 Renilla luciferase sensor, 48 h; neutral wells = 0, positive control = 100. activation (reporter increase), % at 12.5 µM. 340,000 tested, 0.3% active. AID 602342;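 active = mean replicate activation score at least 90 and every replicate individually at or above 90; inconclusive = only one of the two criteria met; inactive = neither criterion met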;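 also: higher luciferase means less miR-122 activity so hits act as miR-122 inhibitors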
EWS-Fli inh: blocks EWS/Fli oncoprotein-driven transcription; A673 NR0B1-luciferase reporter, viability-normalised; inhibition, % at 12.6 µM; 350,000 tested, 0.67% active;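 active = mean inhibition of at least 50% after viability correction, with every replicate also passing that limit; inconclusive = mean reaches 50% but only one of two replicates passes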;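 also: firefly luciferase signal divided by Alamar Blue viability fluorescence both relative to DMSO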
Env fusion inh: blocks HIV Env-driven cell-cell fusion | 360,000 tested, 1.1% active | inhibition, % at 12.3 µM | HeLa-JRFL Env/CEM21 cell fusion, luciferase;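 active = mean replicate inhibition score of at least 50 and every replicate individually at or above 50; inconclusive = only one of the two criteria met; inactive = mean below 50 and not all replicates reaching 50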;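 also: 0% = plate neutral controls and 100% = maraviroc near 300 nM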
PAX8 reporter: PAX8 transcriptional activity inhibition; RMG-I TPO-luciferase reporter, SteadyGlo, 24 h; 360,000 tested, 1.2% active; AID 652154; inhibition, % at 12.6 µM;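 active = mean replicate inhibition at least 60% with every replicate also reaching 60%; inconclusive = only one of the two criteria is met; inactive = mean below 60% and not all replicates reaching 60%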;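 also: luciferase light reporting Pax8 driven TPO promoter activity; plate controls were median of neutral control wells for no effect and mitoxantrone controls for full effect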
The depositor's hits bear a star; i = inactive; ? = inconclusive; nt = not tested or not shown; [ ] = remark or other dose.

SMILES	Statin myotox sup	INS-1E GSIS act	miR122 inh	EWS-Fli inh	Env fusion inh	PAX8 reporter
COc1ccc2oc(-c3ccncc3)cc(=O)c2c1	2	53*	nt	-29	30	-123
O=C(C[C@H]1CC[C@H]2[C@@H](COC[C@H](O)CN2Cc2ccncc2)O1)NCc1ccccc1Cl	-7	5	-4[16.7 µM]	nt	nt	nt
CCN(C(=O)COC(=O)c1ccc(S(=O)(=O)N2CCCc3ccccc32)cc1)C1CCS(=O)(=O)C1 (configuration not stated)	nt	-12	nt	5	7	97*
Cc1ccc(S(=O)(=O)N(C)C[C@@H]2OCCCC[C@H](C)Oc3ccc(NC(=O)Cc4ccccc4)cc3C(=O)N([C@@H](C)CO)C[C@H]2C)cc1	nt	-37	11[16.7 µM]	8	-3[16.7 µM]	-12
COc1cccc(-c2c(-c3cc(OC)cc(OC)c3)n(C)c3ccc(-c4cnc(N5CCOCC5)nc4)cc23)c1	-55	-1	10	17	-45	84*
CCC1CCCCN1S(=O)(=O)c1ccc(NC(=O)c2nc(S(C)(=O)=O)ncc2Cl)cc1 (configuration not stated)	-665	72*	18	69*	0	104*
O=C(Nc1ccc(N2CCN(C(=O)c3cccs3)CC2)cc1)c1ccc([N+](=O)[O-])o1	17	9	16	nt	i	98*
Cc1cc(S(=O)(=O)Nc2ccc3ccccc3c2)c(C)s1	-19	-31	540*	31	nt	nt
Cc1ccccc1-c1ccc([C@@H]2[C@H](CO)N3CCCCN(C(=O)NC4CCCC4)C[C@@H]23)cc1	-56	-27	-10[16.7 µM]	12	nt	2
COc1cccc(CNCCc2c[nH]c3ccccc23)c1OCc1ccccc1	nt	-27	nt	18	nt	-5
CC(C)NC(=O)Nc1ccc2c(c1)C(=O)N([C@H](C)CO)C[C@H](C)[C@H](CN(C)C(=O)Nc1ccc(C(F)(F)F)cc1)OCCCC[C@H](C)O2	nt	-10	20[16.7 µM]	10	-23[16.7 µM]	42
CCc1nc(N)c(C#N)c(-c2cccnc2)c1C	2	nt	-3	nt	10	nt
CC(C)NC(=O)N(C)C[C@@H]1Oc2c(NC(=O)c3ccncc3)cccc2C(=O)N([C@@H](C)CO)C[C@@H]1C	2	14	-5[16.7 µM]	-8	nt	-5
COc1ccc2c(c1)-c1c(ssc1=S)C(C)(C)N2S(=O)(=O)c1ccc(C)cc1	nt	-9	nt	28	72*	20
CCCC#Cc1ccc2c(c1)[C@@H]1[C@@H](CCN1S(=O)(=O)c1cccc(F)c1)[C@@H](CO)N2C	-1	5	-2[16.7 µM]	14	nt	67*
O=C(CSc1nccc(-c2cccs2)n1)Nc1cccc(Cl)c1	2	-13	9	1	5	48
O=C(O)c1c(NC(=O)N2CCOCC2)sc2c1CCCC2	-10	62*	-5	-10	21	-15
Cc1ccc(F)cc1-c1nc(NC(C)C)nc2cc(-c3ccccc3)sc12	2	66*	4	12	13	38
CC(C)NC(=O)Nc1ccc2c(c1)C(=O)N([C@H](C)CO)C[C@@H](C)[C@H](CN(C)C(=O)Nc1ccc(C(F)(F)F)cc1)OCCCC[C@H](C)O2	nt	9	4[16.7 µM]	11	75*[16.7 µM]	-8
CSc1ccc(/C=N/n2c(C)nc3ccccc3c2=O)cc1	8	28	-4	-28	2	0
C[C@@H]1CCCCO[C@H](CN(C)C(=O)CCC(F)(F)F)[C@H](C)CN([C@@H](C)CO)C(=O)c2cc(NS(=O)(=O)c3ccc(F)cc3)ccc2O1	nt	-21	-9[16.7 µM]	9	39[16.7 µM]	-2
C[C@@H]1CN([C@H](C)CO)C(=O)c2cc(NC(=O)Nc3ccc(F)cc3)ccc2O[C@H]1CN(C)Cc1ccc(C(=O)O)cc1	4	1	32[16.7 µM]	-6	nt	nt
Cc1cc2c(c(=O)n1CCN(C)C)C(c1ccccc1Br)C(C#N)=C(N)O2 (configuration not stated)	90*	nt	4	nt	nt	nt
Cc1nn(S(=O)(=O)c2cccs2)c(C)c1Sc1ccc([N+](=O)[O-])cc1	28	4	0	nt	97*	18
COCCNC(=O)c1c(CS(=O)(=O)c2ccccc2)noc1C(=O)NCc1ccccc1	96*	6	1	6	-8	-3
SMILES	Statin myotox sup	INS-1E GSIS act	miR122 inh	EWS-Fli inh	Env fusion inh	PAX8 reporter
C[C@H](CO)N1C[C@H](C)[C@@H](CN(C)CC2CCOCC2)Oc2cc(C3=CCCC3)ccc2S1(=O)=O	-2	-16	nt	11	8[16.7 µM]	7
O=C1CN(S(=O)(=O)Cc2ccccc2)C[C@@H]2[C@@H](c3ccc(C#Cc4cccnc4)cc3)[C@H](CO)N12	nt	-22	nt	nt	nt	nt
C[C@@H]1CN([C@H](C)CO)C(=O)c2cc(NS(=O)(=O)c3ccc(F)cc3)ccc2O[C@@H](C)CCCCO[C@H]1CN(C)C(=O)Nc1ccccc1	nt	-4	nt	nt	nt	57
COc1cccc(NC(=O)N(C)C[C@H]2Oc3cc(C#Cc4ccc(F)cc4)ccc3S(=O)(=O)N([C@H](C)CO)C[C@@H]2C)c1	10	-7	37[16.7 µM]	36	-8[16.7 µM]	nt
Cc1ccc(C)c(CS(=O)(=O)c2cn(CC(=O)N3CCC(C)CC3)c3ccccc23)c1	-20	-17	-5	nt	120*	-5
COc1ccc(-c2cn(CC[C@H]3CC[C@H](NC(=O)NC(C)C)[C@@H](CO)O3)nn2)cc1	10	-7	nt	0	4[16.7 µM]	5
O=C(Nc1ccc(F)cc1)N1CC(=O)N2[C@H](CO)[C@H](c3ccc(C#Cc4cccnc4)cc3)[C@H]2C1	nt	-12	nt	1	nt	nt
C[C@H]1CCCCO[C@@H](CN(C)C(=O)C2CCCCC2)[C@@H](C)CN([C@@H](C)CO)C(=O)c2cc(NC(=O)Nc3ccccc3)ccc2O1	nt	-14	6[16.7 µM]	10	64*[16.7 µM]	28
C[C@H]1CN([C@@H](C)CO)C(=O)c2cc(-c3ccc(F)cc3)cnc2O[C@H]1CN(C)Cc1ccc(F)cc1	30	-5	-13[16.7 µM]	0	12[16.7 µM]	nt
C=CCN=C1NC(c2ccc(Cl)cc2)C(C(=O)OC)=C(C)N1Cc1cccc(C(F)(F)F)c1 (configuration not stated)	nt	-11	nt	33	60*	27
CCC(C)N(CCNC(=O)c1ccc2c(c1)NC(=O)c1ccccc1S2)C1CCCCC1 (configuration not stated)	4	-43	-9	nt	79*	8
Cc1noc(C)c1NC(=O)N(C)C[C@@H]1Oc2ccc(NC(=O)Nc3cccc4ccccc34)cc2C(=O)N([C@H](C)CO)C[C@H]1C	0	-8	2[16.7 µM]	2	19[16.7 µM]	3
CN(C)S(=O)(=O)c1cccc(N=C2NN=C(c3ccccc3)CS2)c1	nt	-1	nt	18	16	73*
C[C@@H]1CN([C@H](C)CO)C(=O)c2cc(NC(=O)CCC(F)(F)F)ccc2O[C@@H]1CN(C)S(=O)(=O)c1ccc(F)cc1	-10	-5	34[16.7 µM]	-6	30[16.7 µM]	-5
COC(=O)c1cn(CCCNC(=O)Nc2ccccc2)nn1	nt	nt	nt	-5	-3[16.7 µM]	6
COc1ccccc1NC(C)=O	7	nt	9	nt	nt	nt
COc1cc(NC(=O)c2ccno2)cc(C(=O)Nc2cccc(C(F)(F)F)c2)c1	4	nt	5	15	10	28
O=c1c2ccccc2c(=O)n2n1Cc1ccccc1C2	-4	3	-7	-42	-21	-50
CCC(=O)c1cc2c(C)cc(=O)oc2c(C)c1OC(C)=O	nt	8	nt	nt	-94	-16
